Source: PubChem BioAssay (National Center for Advancing Translational Sciences (NCATS))
KB-3-1 tox = qHTS assay for MDR1-selective chemotherapeutics: Primary screen using the parental adenocarcinoma cell KB-3-1 | KB-3-1 viability, CellTiter-Glo ATP luminescence, 72 h | Potency, µM (titrated, usually from 46.1 µM), hits mostly cytotoxic | actives 1.4% (n = 400,000); also: nearly all actives have a fitted effect of over 60% in size
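KB-3-1 cells, DMEM (no phenol red) + 10% FBS; compound by pin transfer, 72 h, 37 °C. Readout: CellTiter-Glo luminescence after 10 min. Data normalized, curve-fitted.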
HT1080 IDH1KD tx = qHTS for induction of synthetic lethality in tumor cells producing 2HG: qHTS for the HT-1080-IDH1KD cell line; HT-1080 IDH1 knockdown viability, ATP luminescence, 48 h; Potency, µM (doses to about 46.1 µM), without a hit: at the highest dose activity, negative = toxicity, actives largely listed as cytotoxic; actives 2% (n = 360,000);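 also: 0% = DMSO wells and -100% = cell-free medium wells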
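Assay cells: HT-1080 with IDH1 knockdown, 750 per well, RPMI/5% FBS. Exposure: 48 h at 37 °C following 2 h pre-incubation. Read: CellTiter-Glo luminescence; fitted concentration-response, curve class assigned.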
HT1080NT lethal = qHTS for induction of synthetic lethality in tumor cells producing 2HG: qHTS for the HT-1080-NT fibrosarcoma cell line | HT-1080-NT fibrosarcoma viability, CellTiter-Glo ATP luminescence, 48 h | Potency, µM (doses to about 46.1 µM), for inactives: at the top dose activity, negative = less viability, actives largely listed as cytotoxic | actives 1.6% (n = 360,000) | AID 686970, 2013;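 also: NT is the 2HG producing partner of a matched IDH1 knockdown line; 0% = DMSO-treated cells and -100% = media-only wells without cells; nearly all actives have a fitted effect of over 55% in size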
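750 cells/well, RPMI + 5% FBS; 2 h settle, compound pin-transfer, 48 h at 37 degrees C. CellTiter-Glo 10 min RT, luminescence. Normalized to DMSO and media-only wells.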
DT40 TDP1 CPT = qHTS for Inhibitors of human tyrosyl-DNA phosphodiesterase 1 (TDP1): qHTS in cells in presence of CPT; chicken DT40 Tdp1-/-;hTDP1 cells + 20 nM CPT, ATP luminescence, 48 h; Potency, µM (series often up to 46.2 µM), for the others: at the top dose activity change, negative = growth inhibition, usual class: inhibitors; actives 12% (n = 420,000); also: nearly all actives have a fitted effect of over 55% in size
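Cell growth measured by CellTiter-Glo luminescence after a minimum 48 h, 37 C compound exposure with 20 nM CPT in Tdp1-knockout DT40 cells stably expressing hTDP1, seeded 400/well; qHTS titration format.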
TDP1 cell noCPT = qHTS for Inhibitors of human tyrosyl-DNA phosphodiesterase 1 (TDP1): qHTS in cells in absence of CPT. DT40 Tdp1-/- hTDP1 cells, no CPT, ATP luminescence, 48 h. Potency, µM (doses to about 46.2 µM), for inactives: at the highest dose activity change, negative = growth inhibition, most hits filed as inhibitors. actives 15% (n = 420,000). AID 686978, 2013; also: nearly all actives have a fitted effect of over 55% in size
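Luminescent ATP content (CellTiter-Glo) served as the growth readout. Knockout chicken DT40 cells expressing human TDP1 were exposed to compounds without camptothecin for a minimum 48 hr at 37 °C.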
KB-V1 cytotox = qHTS assay for MDR1-selective chemotherapeutics: Primary screen using the drug-selected MDR subline cells KB-V1 | KB-V1 MDR cells viability, CellTiter-Glo, 72 h | Potency, µM (series often up to 46.1 µM), hits mostly cytotoxic | actives 3.4% (n = 400,000); also: nearly all actives have a fitted effect of over 60% in size
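KB-V1 cells (P-gp-expressing MDR subline of KB-3-1) in phenol-red-free DMEM with 10% FBS were exposed to library compounds over a concentration series for 72 h at 37 degrees C. Viability read by CellTiter-Glo luminescence; concentration-effect curves fitted after normalization.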
* marks the source's active call; other numbers are inactive results; i = inactive; ? = inconclusive; nt = not tested or not shown; [ ] = another dose, or the depositor's remark. This is a sample that favours compounds with a hit; in the whole collection about 19% have one here. Calls follow the shape of the dose curve; as a rule, active = well fitted curve in the direction sought with a large enough effect; inconclusive = small, poorly fitted or top-dose-only effect, or another doubt; inactive = no such curve, though single readings can be large; an effect the other way counts as inactive or inconclusive. Unless noted, % is scaled to controls: 0 for no effect and ±100 for the full control effect; potency is read from the fitted curve at half-maximal effect.

SMILES	KB-3-1 tox	HT1080 IDH1KD tx	HT1080NT lethal	DT40 TDP1 CPT	TDP1 cell noCPT	KB-V1 cytotox
CCOC(=O)CN(C(=O)c1snc(C(N)=O)c1N)C(C(=O)NC1CCCCC1)c1ccc(F)cc1 (stereo unspecified)	?	-3.3%	-0.1%	5.3%	7.3%	i
CC(=O)c1c(C)[nH]c(C(=O)N2CCN(c3cc(Cl)ccc3C)CC2)c1C	4.61µM*	23.1µM*	16.4µM*	10.3µM*	5.8µM*	i
O=C(Nc1cccc([N+](=O)[O-])c1)Nc1cccc([N+](=O)[O-])c1	i	?	?	4.61µM*	2.91µM*	i
O=C(c1cc2ccccc2cc1O)N1CCN(c2ccc([N+](=O)[O-])cc2)CC1	i	-11.2%	-15.2%	29.1µM*	14.6µM*	i
C=CCNC(=O)/C(=C/c1cn(-c2ccccc2)nc1-c1cccc([N+](=O)[O-])c1)NC(=O)c1ccccc1	i	11.0%	5.0%	-12.9%	?	16.4µM*
Cc1nn(-c2ccccc2)c(Cl)c1C(=O)NNC(=O)c1ccncc1	i	0.0%	18.2%	-4.1%	-2.5%	i
COc1ccc(NS(=O)(=O)c2ccc(C(=O)N(C)Cc3ccc(C)o3)cc2)cc1	i	3.4%	-0.8%[9.24 µM]	13µM*	14.6µM*	i
CN1C(=O)c2ccccc2Sc2ccc(C(=O)O)cc21	i	22.4%	13.4%	5.9%	-4.2%	i
COc1ccccc1-c1nc2ccccc2nc1-c1ccccc1	i	-1.4%	-1.2%	18.4µM*	?	i
Cc1ccc(/C=N/NC(=O)c2csc3c2CCCC3)cc1	2.06µM*	?	?	1.3µM*	1.3µM*	?
Nc1nc2n(n1)C(c1ccc(Cl)cc1)CC(c1ccc(F)cc1)N2 (stereo unspecified)	i	-7.6%	-4.4%	?	?	i
Cc1cccc(-c2nn3c(=O)cc(CN4CCN(C(=O)c5ccccc5Br)CC4)nc3s2)c1	i	nt	nt	-13.7%	-15.8%	i
CCOC(=O)C1(CC2CC2)CCN(S(=O)(=O)/C=C/c2ccccc2)CC1	i	-12.8%	-22.1%	-28.1%	-16.0%	?
Cc1ccc(CNC(=O)Cn2ccn(-c3cc(C)cc(C)c3)c(=O)c2=O)cc1	nt	nt	nt	-1.6%	-17.9%	nt
CC1Cc2ccccc2N1S(=O)(=O)c1cnc(Cl)c(Cl)c1 (stereo unspecified)	i	2.3%	-2.5%	16.4µM*	10.3µM*	i
CC1CCCCN1C(=S)NC(=O)c1cc(Br)ccc1Cl (stereo unspecified)	i	-9.0%	-8.6%[9.24 µM]	?	?	i
COCC1CCN(C(=O)c2cc(COc3ccc(-n4cncn4)cc3)on2)CC1	i	1.7%	-10.4%	?	-18.8%	i
O=C(COc1ccccc1)N[C@@H]1c2ccccc2CC[C@H]1OCc1ccccc1	i	?	-28.4%	?	25.9µM*	i
CN(C)Cc1csc(NC(=O)Nc2cccc(C(F)(F)F)c2)n1	i	?	?	14.6µM*	18.4µM*	i
CCCOc1ccc(C2=NC(c3ccncc3)=Nc3ccc(C)cc3N2)cc1	i	nt	nt	?	?	i
O=C(Nc1ccc(N2CCN(C(=O)c3ccco3)CC2)cc1)C(c1ccccc1)c1ccccc1	i	-5.0%	-1.0%	20.6µM*	16.4µM*	?
CC(=O)c1cccc(NC(=O)CC(c2ccc(C)cc2)N2Cc3ccccc3C2=O)c1 (stereo unspecified)	i	nt	nt	?	16.4µM*	?
Cc1ccc(NC(=O)CCN2CC(C)OC(C)C2)cc1 (stereo unspecified)	i	13.0%	13.6%	12.8%	1.3%	i
Cc1ccc(NC(=O)c2ccc(Cl)c(S(=O)(=O)N3CCc4ccccc43)c2)nc1	?	-10.0%	?	?	25.9µM*	?
Cc1noc(C)c1S(=O)(=O)Nc1ccc2c(c1)C(=O)N([C@H](C)CO)C[C@H](C)[C@@H](CN(C)C(=O)NC1CCCCC1)O2	i	11.6%	7.9%	-0.6%	3.4%	i
SMILES	KB-3-1 tox	HT1080 IDH1KD tx	HT1080NT lethal	DT40 TDP1 CPT	TDP1 cell noCPT	KB-V1 cytotox
N#CSCC(=O)c1cccc2ccccc12	?	?	?	4.61µM*	4.61µM*	i
CC(=O)CSc1nc(N)c(C#N)c(-c2cccs2)c1C#N	i	?	-24.0%	20.6µM*	13µM*	18.4µM*
COc1ccc(-c2nc3ccccc3s2)cc1NC(=O)COc1ccc(C)cc1	?	nt	nt	nt	nt	i
CCc1ccc(S(=O)(=O)Nc2c(C)nn(C)c2C)cc1	?	-13.1%	-6.4%	11.2µM*	11.2µM*	i
COC(=O)c1cnc(N)s1	i	0.6%	-2.1%	-10.3%	-11.5%	i
O=C1C2C(c3ccccc3)CC=CC2[C@H](c2ccoc2)N1Cc1ccccc1 (stereo partly specified)	i	-18.0%	-24.1%	?	?	i
COc1ccc(NC(=O)c2cnn(-c3ccccc3)c2C)c(OC)c1	i	7.1%	9.4%	-0.2%	-6.4%	i
CC1=C(C(=O)N(C(C)C)C(C)C)CC(CC(=O)NCCc2ccccn2)C(=O)N1Cc1ccccc1 (stereo unspecified)	i	8.3%	11.6%	-9.5%	-27.9%	i
O=C(c1coc(=O)c(Br)c1)N1CCC(C(O)(c2ccccc2)c2ccccc2)CC1	i	-12.8%	-14.5%	0.651µM*	1.84µM*	i
CCOC(=O)C1CCCN(CCC(=O)Nc2cccc(Cl)c2C)C1 (stereo unspecified)	i	-2.0%	-13.4%	?	3.2%	i
C[C@]12c3[nH]c4cc(-c5ccco5)ccc4c3CCN1C(=O)[C@@H](CC(=O)NCC13CC4CC(CC(C4)C1)C3)C[C@@H]2C(=O)N1CCOCC1	?	18.4µM*	?	?	?	23.1µM*
CCc1ccc(NC(=O)c2cnn(-c3c(C)cccc3C)c2C2CCNCC2)cc1	i	nt	nt	?	23.1µM*	i
CCCC(=O)N1CCC1(C)C(=O)NCc1ccccc1SC (stereo unspecified)	i	?	9.1%	-28.2%	-28.3%	i
COc1cc(C(=O)NNC(=O)c2ccc3ccccc3n2)cc(OC)c1OC	?	?	?	?	?	i
COc1ccc2[nH]c(=O)c(CN(C(=O)c3cccc(Cl)c3)c3ccccc3OC)cc2c1	i	nt	nt	23.1µM*	?	i
